Assay outcomes deposited in PubChem by National Center for Advancing Translational Sciences (NCATS).
A selection: hits, their analogues and other compounds. The true share with any hit is near 5.7%.
HT1080-NT tox = kills 2HG-producing HT-1080-NT fibrosarcoma cells | HT-1080-NT fibrosarcoma viability, CellTiter-Glo ATP luminescence, 48 h | Potency, µM (titrated, usually from 46.1 µM), for the others: top-dose activity, negative = less viability, hits mostly cytotoxic | 360,000 compounds, 1.6% hits | AID 686970;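 also: NT is the 2HG producing partner of a matched IDH1 knockdown line; 0% = DMSO-treated cells and -100% = media-only wells without cells; nearly all actives have a fitted effect of over 55% in size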
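Viability by CellTiter-Glo luminescence after 48 h compound exposure at 37C of HT-1080-NT cells (750/well, RPMI, 5% FBS). % activity scaled between DMSO wells and medium-only wells, then curve-fitted and categorized by curve class.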
KB-3-1 tox = KB-3-1 parental cell cytotoxicity. KB-3-1 viability, CellTiter-Glo ATP luminescence, 72 h. Potency, µM (highest dose often 46.1 µM), actives largely listed as cytotoxic. 400,000 compounds, 1.4% hits. AID 1347075; also: nearly all actives have a fitted effect of over 60% in size
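Multi-concentration cytotoxicity screen in KB-3-1 cells grown in DMEM lacking phenol red with 10% FBS. After 72 h at 37 °C with compound, ATP-dependent luminescence was recorded.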
KB-V1 MDR tox = kills drug-selected multidrug resistant KB-V1 cells | KB-V1 MDR cells viability, CellTiter-Glo, 72 h | Potency, µM (top dose mostly 46.1 µM), usual class: cytotoxic | 400,000 compounds, 3.4% hits; also: nearly all actives have a fitted effect of over 60% in size
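Readout: CellTiter-Glo luminescence, 10 min after addition. Cells: KB-V1 MDR subline, 72 h at 37 degrees C with compound. Analysis: corrected, normalized data fitted to concentration-effect curves.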
HT1080 IDH1KD tx = toxicity to HT-1080 IDH1 knockdown cells (counter line); HT-1080 IDH1 knockdown viability, ATP luminescence, 48 h; Potency, µM (top dose mostly 46.1 µM), without a hit: at the highest dose activity, negative = toxicity, hits mostly cytotoxic; 360,000 compounds, 2% hits;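 also: 0% = DMSO wells and -100% = cell-free medium wells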
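Viability of IDH1-knockdown HT-1080 fibrosarcoma cells was assessed by CellTiter-Glo after 48 h at 37 °C with titrated compound; concentration-effect curves were classified by fit quality and response size.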
Numbers without * were called inactive. Calls follow the shape of the dose curve; as a rule, active = well fitted curve in the direction sought with a large enough effect; inconclusive = small, poorly fitted or top-dose-only effect, or another doubt; inactive = no such curve, though single readings can be large; an effect the other way counts as inactive or inconclusive. Unless noted, % is scaled to controls: 0 for no effect and ±100 for the full control effect; potency is read from the fitted curve at half-maximal effect.

Cc1c(C(=O)Nc2ccc3c(c2)OCCO3)sc2nc(-c3ccccc3)cn12 was read as HT1080-NT tox inconclusive, KB-3-1 tox inconclusive, KB-V1 MDR tox 12µM* and HT1080 IDH1KD tx inconclusive.
Screening Cc1nc2ccccc2c2nc(NC(=O)Cc3ccccc3)nn12 returned HT1080-NT tox 3%, KB-3-1 tox inconclusive, KB-V1 MDR tox 18µM* and HT1080 IDH1KD tx 1%.
`COc1cccc(NC(=O)CCSc2nc(-c3ccco3)cc(C(F)(F)F)n2)c1` gave KB-3-1 tox inactive and KB-V1 MDR tox inactive.
Screening Cc1ccc(Nc2c(-c3ccco3)nc3ccc(C)cn23)cc1 returned KB-3-1 tox inactive and KB-V1 MDR tox inactive.
Screening COC(=O)c1ccc(N2CCN(C)CC2)c(NC(=O)c2cc3ccccc3o2)c1 returned HT1080-NT tox -1%, KB-3-1 tox inactive, KB-V1 MDR tox 3.3µM* and HT1080 IDH1KD tx 2%.
For CCN(CC)CCNC(=O)c1cc2c(=O)[nH]c3ccc(C)cc3c2s1 the results were KB-3-1 tox inactive and KB-V1 MDR tox inconclusive.
Screening CCOC(=O)N1CCN(C(=S)Nc2cccc(C)c2)CC1 returned HT1080-NT tox 6%, KB-3-1 tox inactive, KB-V1 MDR tox 18µM* and HT1080 IDH1KD tx 8%.
Screening Cc1ccc(NC(=O)Cn2c(=O)n(Cc3ccccc3)c(=O)c3c(C)c(C)sc32)c(C)c1 returned KB-3-1 tox inactive and KB-V1 MDR tox inactive.
`Cn1c(Sc2ccc(C(F)(F)F)cc2[N+](=O)[O-])nnc1-c1ccccc1` gave HT1080-NT tox -25%, KB-3-1 tox inactive, KB-V1 MDR tox 21µM* and HT1080 IDH1KD tx -11%.
Screening Brc1ccc(OCc2ccccc2)c(CNCc2ccncc2)c1 returned HT1080-NT tox inconclusive, KB-3-1 tox inconclusive, KB-V1 MDR tox 16µM* and HT1080 IDH1KD tx inconclusive.
`CCOc1ccc2nc(SCC(=O)Nc3ccc4c(c3)OCO4)sc2c1` gave HT1080-NT tox -8%, KB-3-1 tox inactive, KB-V1 MDR tox 16µM* and HT1080 IDH1KD tx -2%.
Screening COC(=O)c1c(NC(=O)Cc2cccs2)sc(C(=O)N2CCCCC2)c1C returned HT1080-NT tox -2%, KB-3-1 tox inactive, KB-V1 MDR tox 16µM* and HT1080 IDH1KD tx -29%.
For O=C(Nc1cc(Cl)cc(Cl)c1)c1ccno1 the results were HT1080-NT tox 0%, KB-3-1 tox inactive, KB-V1 MDR tox inactive and HT1080 IDH1KD tx -1%.
`CCOc1cc(C2C(C#N)=C(N)OC(C)=C2C(C)=O)c(Br)c(Br)c1OC(C)C` (stereo unspecified) gave HT1080-NT tox 7.3µM*, KB-3-1 tox inconclusive, KB-V1 MDR tox 15µM* and HT1080 IDH1KD tx 15µM*.
Cc1ccc(-c2nnc(SCC(=O)N/N=C/c3ccc(C)s3)n2-c2ccccc2)cc1 was read as HT1080-NT tox inconclusive, KB-3-1 tox inconclusive, KB-V1 MDR tox 21µM* and HT1080 IDH1KD tx inconclusive.
C[C@]12c3[nH]c4ccccc4c3CCN1C(=O)C(CC(=O)NCCc1ccccn1)C[C@@H]2C(=O)N1CCCCC1 (stereo partly specified) was read as HT1080-NT tox 6%, KB-3-1 tox inactive, KB-V1 MDR tox inactive and HT1080 IDH1KD tx 0%.
For Clc1ccc(OCc2nn3c(-c4ccncc4)nnc3s2)cc1 the results were HT1080-NT tox 2%, KB-3-1 tox inactive, KB-V1 MDR tox 10µM* and HT1080 IDH1KD tx 24%.
CCC(C)Nc1nc(-c2ccccn2)nc2ccccc12 (stereo unspecified) was read as HT1080-NT tox inconclusive, KB-3-1 tox 15µM*, KB-V1 MDR tox inconclusive and HT1080 IDH1KD tx inconclusive.
For CN(C(=O)c1cc(-c2ccccc2O)on1)c1ccccc1 the results were KB-3-1 tox inconclusive and KB-V1 MDR tox inactive.
`FC1(F)Oc2ccc(-c3ccc4ncnc(NCc5cccs5)c4c3)cc2O1` gave KB-3-1 tox inconclusive and KB-V1 MDR tox inactive.
COc1ccc(NC(=O)C2(C)CCN2C(=O)c2ccc(C(C)(C)C)cc2)cc1OC (stereo unspecified) was read as HT1080-NT tox 2%, KB-3-1 tox 15µM*, KB-V1 MDR tox 16µM* and HT1080 IDH1KD tx inconclusive.
